PMC11006913
Residue numbers refer to the chain shown, from its start.

What was measured:
Experiment in all cases: PBM; 200 nM protein, PBS
Details in all cases: dsDNA, one strand shown
VENTX [1] = target: T1, VENTX (Homo sapiens, UniProt O95231 78-163, R121Q)
T1 sequence: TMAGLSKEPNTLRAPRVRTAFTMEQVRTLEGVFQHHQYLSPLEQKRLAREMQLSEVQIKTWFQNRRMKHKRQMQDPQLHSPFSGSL

VENTX [2] = target: T2, VENTX (Homo sapiens, UniProt O95231 78-163, Y115F)
T2 sequence: T1 sequence with Y38F, Q44R

HOXB6 = HOXB6 (Homo sapiens, UniProt P17509 132-218, K202E)
HOXA2 = HOXA2 (Homo sapiens, UniProt O43364 129-215, R185T)
HOXA4 [3] = target: HOXA4 (Homo sapiens, UniProt Q00056 201-287, R217L)
MSX2 [4] = target: MSX2 (Homo sapiens, UniProt P35548 130-214, R199I)
MSX2 [5] = target: MSX2 (Homo sapiens, UniProt P35548 130-214)
MSX2 [6] = target: MSX2 (Homo sapiens, UniProt P35548 130-214, F161Y)
VAX1 [7] = target: VAX1 (Homo sapiens, UniProt Q5SQQ9 86-172, T142I)
VAX1 [8] = target: VAX1 (Homo sapiens, UniProt Q5SQQ9 86-172, K157R)
HOXA4 [9] = target: HOXA4 (Homo sapiens, UniProt Q00056 201-287, W262R)
PRRX1 [10] = target: PRRX1 (Homo sapiens, UniProt P54821 80-166, F113S)
HOXB4 [11] = target: HOXB4 (Homo sapiens, UniProt P17483 148-234, V174I)
HOXA4 [12] = target: HOXA4 (Homo sapiens, UniProt Q00056 201-287)
HOXA4 [13] = target: HOXA4 (Homo sapiens, UniProt Q00056 201-287, W262F)
HOXB4 [14] = target: HOXB4 (Homo sapiens, UniProt P17483 148-234)
PAX4 [15] = target: T3, PAX4 (Homo sapiens, UniProt O43316 9-242, R200Q)
T3 sequence: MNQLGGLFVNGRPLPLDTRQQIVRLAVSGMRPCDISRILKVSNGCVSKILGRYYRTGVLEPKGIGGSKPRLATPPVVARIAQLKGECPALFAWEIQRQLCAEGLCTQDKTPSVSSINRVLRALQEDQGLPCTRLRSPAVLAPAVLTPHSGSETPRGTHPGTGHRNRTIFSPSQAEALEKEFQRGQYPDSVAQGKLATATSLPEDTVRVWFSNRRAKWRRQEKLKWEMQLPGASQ

PAX4 [16] = target: T4, PAX4 (Homo sapiens, UniProt O43316 9-242, F177V)
T4 sequence: T3 sequence with F169V, Q192R

PAX4 [17] = target: T5, PAX4 (Homo sapiens, UniProt O43316 9-242, F177Y)
T5 sequence: T3 sequence with F169Y, Q192R

PRRX1 [18] = target: PRRX1 (Homo sapiens, UniProt P54821 80-166)
Chain of PRRX1 (Homo sapiens, UniProt P54821 80-166) (P54821 80-166): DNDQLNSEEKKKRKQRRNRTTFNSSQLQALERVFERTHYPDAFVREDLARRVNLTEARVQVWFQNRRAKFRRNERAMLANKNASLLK

Chain of MSX2 (Homo sapiens, UniProt P35548 130-214, F161Y) (P35548 130-214 F161Y): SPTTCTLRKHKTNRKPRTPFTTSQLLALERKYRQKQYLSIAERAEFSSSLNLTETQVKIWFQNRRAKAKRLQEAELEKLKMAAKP
Chain of HOXA4 (Homo sapiens, UniProt Q00056 201-287, R217L) (Q00056 201-287 R217L): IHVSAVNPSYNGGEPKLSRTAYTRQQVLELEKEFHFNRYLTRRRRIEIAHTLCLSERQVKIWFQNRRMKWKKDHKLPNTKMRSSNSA
Chain of VAX1 (Homo sapiens, UniProt Q5SQQ9 86-172, K157R) (Q5SQQ9 86-172 K157R): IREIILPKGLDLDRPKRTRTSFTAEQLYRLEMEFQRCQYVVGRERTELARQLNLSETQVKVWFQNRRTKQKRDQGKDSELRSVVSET
Chain of PRRX1 (Homo sapiens, UniProt P54821 80-166, F113S) (P54821 80-166 F113S): as the sequence (P54821 80-166) above, with F34S counted along it
Chain of MSX2 (Homo sapiens, UniProt P35548 130-214) (P35548 130-214): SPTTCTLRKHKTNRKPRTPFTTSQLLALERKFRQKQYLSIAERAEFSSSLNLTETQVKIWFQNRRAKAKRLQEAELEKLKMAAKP
Chain of HOXB6 (P17509 132-218 K202E): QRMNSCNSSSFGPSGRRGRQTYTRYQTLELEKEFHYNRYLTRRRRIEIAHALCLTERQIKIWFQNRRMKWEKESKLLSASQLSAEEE
Chain of HOXB4 (Homo sapiens, UniProt P17483 148-234, V174I) (P17483 148-234 V174I): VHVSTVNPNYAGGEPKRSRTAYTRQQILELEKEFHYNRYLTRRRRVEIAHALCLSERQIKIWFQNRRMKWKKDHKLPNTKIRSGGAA
Chain of HOXA4 (Homo sapiens, UniProt Q00056 201-287) (Q00056 201-287): as the sequence (Q00056 201-287 R217L) above, with L17R counted along it
Chain of VAX1 (Homo sapiens, UniProt Q5SQQ9 86-172, T142I) (Q5SQQ9 86-172 T142I): as the sequence (Q5SQQ9 86-172 K157R) above, with T57I, R72K counted along it
Chain of MSX2 (Homo sapiens, UniProt P35548 130-214, R199I) (P35548 130-214 R199I): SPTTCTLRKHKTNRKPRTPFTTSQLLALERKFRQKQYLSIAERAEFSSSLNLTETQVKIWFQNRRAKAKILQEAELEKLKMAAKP
Chain of HOXA4 (Homo sapiens, UniProt Q00056 201-287, W262F) (Q00056 201-287 W262F): as the sequence (Q00056 201-287 R217L) above, with L17R, W62F counted along it
Chain of HOXA2 (O43364 129-215 R185T): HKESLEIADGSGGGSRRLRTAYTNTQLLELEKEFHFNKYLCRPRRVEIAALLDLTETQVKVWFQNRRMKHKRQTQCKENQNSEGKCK
Chain of HOXA4 (Homo sapiens, UniProt Q00056 201-287, W262R) (Q00056 201-287 W262R): as the sequence (Q00056 201-287 R217L) above, with L17R, W62R counted along it
Chain of HOXB4 (Homo sapiens, UniProt P17483 148-234) (P17483 148-234): as the sequence (P17483 148-234 V174I) above, with I27V counted along it

TAATTGCA
binding signal (VENTX [1]): 11.8 upbm affinity estimate (log intensity, higher = more binding, comparable within an allelic series)
binding signal (VENTX [2]): 11.6 upbm affinity estimate (log intensity, higher = more binding, comparable within an allelic series)
binding signal (HOXB6): 10 upbm affinity estimate (log intensity, higher = more binding, comparable within an allelic series)
binding signal (HOXA2): 12.7 upbm affinity estimate (log intensity, higher = more binding, comparable within an allelic series)
binding signal (HOXA4 [3]): 11.9 upbm affinity estimate (log intensity, higher = more binding, comparable within an allelic series)
binding signal (MSX2 [4]): 13 upbm affinity estimate (log intensity, higher = more binding, comparable within an allelic series)
binding signal (MSX2 [5]): 13.9 upbm affinity estimate (log intensity, higher = more binding, comparable within an allelic series)
binding signal (MSX2 [6]): 13.6 upbm affinity estimate (log intensity, higher = more binding, comparable within an allelic series)
binding signal (VAX1 [7]): 12.5 upbm affinity estimate (log intensity, higher = more binding, comparable within an allelic series)
binding signal (VAX1 [8]): 12.4 upbm affinity estimate (log intensity, higher = more binding, comparable within an allelic series)

AACAATTA
binding signal (VENTX [1]): 11.7 upbm affinity estimate (log intensity, higher = more binding, comparable within an allelic series)
binding signal (HOXA4 [9]): 10.6 upbm affinity estimate (log intensity, higher = more binding, comparable within an allelic series)
binding signal (PRRX1 [10]): 11.1 upbm affinity estimate (log intensity, higher = more binding, comparable within an allelic series)
binding signal (HOXB6): 10 upbm affinity estimate (log intensity, higher = more binding, comparable within an allelic series)
binding signal (HOXA4 [3]): 11.9 upbm affinity estimate (log intensity, higher = more binding, comparable within an allelic series)
binding signal (HOXB4 [11]): 13.6 upbm affinity estimate (log intensity, higher = more binding, comparable within an allelic series)
binding signal (MSX2 [4]): 12.8 upbm affinity estimate (log intensity, higher = more binding, comparable within an allelic series)
binding signal (HOXA4 [12]): 13.6 upbm affinity estimate (log intensity, higher = more binding, comparable within an allelic series)
binding signal (MSX2 [5]): 13.9 upbm affinity estimate (log intensity, higher = more binding, comparable within an allelic series)
binding signal (MSX2 [6]): 13.5 upbm affinity estimate (log intensity, higher = more binding, comparable within an allelic series)
binding signal (HOXA4 [13]): 11.3 upbm affinity estimate (log intensity, higher = more binding, comparable within an allelic series)

TAATTAGA
binding signal (HOXB4 [14]): 13.5 upbm affinity estimate (log intensity, higher = more binding, comparable within an allelic series)
binding signal (VENTX [1]): 12.5 upbm affinity estimate (log intensity, higher = more binding, comparable within an allelic series)
binding signal (HOXA4 [9]): 10.8 upbm affinity estimate (log intensity, higher = more binding, comparable within an allelic series)
binding signal (PRRX1 [10]): 11.9 upbm affinity estimate (log intensity, higher = more binding, comparable within an allelic series)
binding signal (VENTX [2]): 12.4 upbm affinity estimate (log intensity, higher = more binding, comparable within an allelic series)
binding signal (HOXB6): 10 upbm affinity estimate (log intensity, higher = more binding, comparable within an allelic series)
binding signal (HOXA2): 13.9 upbm affinity estimate (log intensity, higher = more binding, comparable within an allelic series)
binding signal (HOXA4 [3]): 12.5 upbm affinity estimate (log intensity, higher = more binding, comparable within an allelic series)
binding signal (HOXB4 [11]): 14.2 upbm affinity estimate (log intensity, higher = more binding, comparable within an allelic series)
binding signal (MSX2 [4]): 13.2 upbm affinity estimate (log intensity, higher = more binding, comparable within an allelic series)
binding signal (PAX4 [15]): 12.7 upbm affinity estimate (log intensity, higher = more binding, comparable within an allelic series)
binding signal (PAX4 [16]): 11 upbm affinity estimate (log intensity, higher = more binding, comparable within an allelic series)
binding signal (HOXA4 [12]): 14.1 upbm affinity estimate (log intensity, higher = more binding, comparable within an allelic series)
binding signal (MSX2 [5]): 14.1 upbm affinity estimate (log intensity, higher = more binding, comparable within an allelic series)
binding signal (PAX4 [17]): 11.5 upbm affinity estimate (log intensity, higher = more binding, comparable within an allelic series)
binding signal (MSX2 [6]): 13.7 upbm affinity estimate (log intensity, higher = more binding, comparable within an allelic series)
binding signal (VAX1 [7]): 13.7 upbm affinity estimate (log intensity, higher = more binding, comparable within an allelic series)
binding signal (HOXA4 [13]): 12.1 upbm affinity estimate (log intensity, higher = more binding, comparable within an allelic series)
binding signal (PRRX1 [18]): 13.6 upbm affinity estimate (log intensity, higher = more binding, comparable within an allelic series)
binding signal (VAX1 [8]): 13.9 upbm affinity estimate (log intensity, higher = more binding, comparable within an allelic series)

CAATTAAC
binding signal (HOXB4 [14]): 13.2 upbm affinity estimate (log intensity, higher = more binding, comparable within an allelic series)
binding signal (VENTX [1]): 12.2 upbm affinity estimate (log intensity, higher = more binding, comparable within an allelic series)
binding signal (HOXA4 [9]): 10.6 upbm affinity estimate (log intensity, higher = more binding, comparable within an allelic series)
binding signal (PRRX1 [10]): 11.3 upbm affinity estimate (log intensity, higher = more binding, comparable within an allelic series)
binding signal (VENTX [2]): 11.9 upbm affinity estimate (log intensity, higher = more binding, comparable within an allelic series)
binding signal (HOXB6): 9.99 upbm affinity estimate (log intensity, higher = more binding, comparable within an allelic series)
binding signal (HOXA2): 13.1 upbm affinity estimate (log intensity, higher = more binding, comparable within an allelic series)
binding signal (HOXA4 [3]): 12.4 upbm affinity estimate (log intensity, higher = more binding, comparable within an allelic series)
binding signal (HOXB4 [11]): 13.9 upbm affinity estimate (log intensity, higher = more binding, comparable within an allelic series)
binding signal (MSX2 [4]): 13.1 upbm affinity estimate (log intensity, higher = more binding, comparable within an allelic series)
binding signal (PAX4 [15]): 12 upbm affinity estimate (log intensity, higher = more binding, comparable within an allelic series)
binding signal (PAX4 [16]): 10.6 upbm affinity estimate (log intensity, higher = more binding, comparable within an allelic series)
binding signal (HOXA4 [12]): 13.9 upbm affinity estimate (log intensity, higher = more binding, comparable within an allelic series)
binding signal (MSX2 [5]): 14 upbm affinity estimate (log intensity, higher = more binding, comparable within an allelic series)
binding signal (PAX4 [17]): 10.9 upbm affinity estimate (log intensity, higher = more binding, comparable within an allelic series)
binding signal (MSX2 [6]): 13.6 upbm affinity estimate (log intensity, higher = more binding, comparable within an allelic series)
binding signal (VAX1 [7]): 12.8 upbm affinity estimate (log intensity, higher = more binding, comparable within an allelic series)
binding signal (HOXA4 [13]): 11.6 upbm affinity estimate (log intensity, higher = more binding, comparable within an allelic series)
binding signal (PRRX1 [18]): 13.4 upbm affinity estimate (log intensity, higher = more binding, comparable within an allelic series)
binding signal (VAX1 [8]): 13 upbm affinity estimate (log intensity, higher = more binding, comparable within an allelic series)

CTAATTGA
binding signal (HOXB4 [14]): 13.3 upbm affinity estimate (log intensity, higher = more binding, comparable within an allelic series)
binding signal (VENTX [1]): 12.1 upbm affinity estimate (log intensity, higher = more binding, comparable within an allelic series)
binding signal (HOXA4 [9]): 10.5 upbm affinity estimate (log intensity, higher = more binding, comparable within an allelic series)
binding signal (PRRX1 [10]): 11.1 upbm affinity estimate (log intensity, higher = more binding, comparable within an allelic series)
binding signal (VENTX [2]): 11.7 upbm affinity estimate (log intensity, higher = more binding, comparable within an allelic series)
binding signal (HOXA2): 13.3 upbm affinity estimate (log intensity, higher = more binding, comparable within an allelic series)
binding signal (HOXA4 [3]): 12 upbm affinity estimate (log intensity, higher = more binding, comparable within an allelic series)
binding signal (HOXB4 [11]): 14 upbm affinity estimate (log intensity, higher = more binding, comparable within an allelic series)
binding signal (MSX2 [4]): 12.8 upbm affinity estimate (log intensity, higher = more binding, comparable within an allelic series)
binding signal (PAX4 [15]): 11.8 upbm affinity estimate (log intensity, higher = more binding, comparable within an allelic series)
binding signal (PAX4 [16]): 10.4 upbm affinity estimate (log intensity, higher = more binding, comparable within an allelic series)
binding signal (HOXA4 [12]): 13.9 upbm affinity estimate (log intensity, higher = more binding, comparable within an allelic series)
binding signal (MSX2 [5]): 13.9 upbm affinity estimate (log intensity, higher = more binding, comparable within an allelic series)
binding signal (PAX4 [17]): 10.8 upbm affinity estimate (log intensity, higher = more binding, comparable within an allelic series)
binding signal (MSX2 [6]): 13.5 upbm affinity estimate (log intensity, higher = more binding, comparable within an allelic series)
binding signal (VAX1 [7]): 13.2 upbm affinity estimate (log intensity, higher = more binding, comparable within an allelic series)
binding signal (HOXA4 [13]): 11.4 upbm affinity estimate (log intensity, higher = more binding, comparable within an allelic series)
binding signal (PRRX1 [18]): 13.5 upbm affinity estimate (log intensity, higher = more binding, comparable within an allelic series)
binding signal (VAX1 [8]): 13.4 upbm affinity estimate (log intensity, higher = more binding, comparable within an allelic series)
